Assay results: PubChem BioAssay (NCI)
The panel holds about 83,000 compounds, 20% with a hit somewhere; the sample as a whole holds those more often.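 Plates (96-well) were seeded with cells, treated with compound at one concentration, and incubated for 48 hours before percent growth was determined.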 A number with no mark means an inactive call. Active and inactive are the calls of the source. The calls were made as follows: active = growth percent below 10; inactive = the rest.

Experiments:
Test in all cases: NCI-60 one-dose screen, 48 h (100 = growth as untreated, 0 = no growth, -100 = all killed)
Settings in all cases: 10 µM unless noted
SR leukemia = tested on: SR leukemia
RPMI-8226 leukemia = tested on: RPMI-8226 leukemia
OVCAR-8 ovarian = tested on: OVCAR-8 ovarian
OVCAR-5 ovarian = tested on: OVCAR-5 ovarian
OVCAR-4 ovarian = tested on: OVCAR-4 ovarian
SK-OV-3 ovarian = tested on: SK-OV-3 ovarian
IGROV1 ovarian = tested on: IGROV1 ovarian
OVCAR-3 ovarian = tested on: OVCAR-3 ovarian
HS 578T breast = tested on: HS 578T breast
NCI/ADR-RES ovarian = tested on: NCI/ADR-RES ovarian
T-47D breast = tested on: T-47D breast
BT-549 breast = tested on: BT-549 breast
MDA-MB-435 melanoma = tested on: MDA-MB-435 melanoma
SW-620 colon = tested on: SW-620 colon
MCF7 breast = tested on: MCF7 breast
HCT-116 colon = tested on: HCT-116 colon
HCC-2998 colon = tested on: HCC-2998 colon
KM12 colon = tested on: KM12 colon

Row | SMILES | growth (SR leukemia) | growth (RPMI-8226 leukemia) | growth (OVCAR-8 ovarian) | growth (OVCAR-5 ovarian) | growth (OVCAR-4 ovarian) | growth (SK-OV-3 ovarian) | growth (IGROV1 ovarian) | growth (OVCAR-3 ovarian) | growth (HS 578T breast) | growth (NCI/ADR-RES ovarian) | growth (T-47D breast) | growth (BT-549 breast) | growth (MDA-MB-435 melanoma) | growth (SW-620 colon) | growth (MCF7 breast) | growth (HCT-116 colon) | growth (HCC-2998 colon) | growth (KM12 colon)
1 | Cn1c(=O)c2[nH]c(SCC(=O)Nc3ccc(C(=O)/C=C/c4ccccc4Cl)cc3)nc2n(C)c1=O | 78.1% | 82.2% | 95% | 101% | 88.3% | 97.3% | 100% | 94.7% | 95.5% | 101% | 92.4% | 83.3% | 92% | 95.8% | 69.4% | 58.5% | 106% | 97.9%
2 | CC(C)(C)n1cc(-c2ccnc(NCCCNS(=O)(=O)c3cccc4ccccc34)c2)c(-c2cccc(F)c2)n1 | 27.8% | 65.4% | 81.4% | 91.9% | 78.1% | 91.9% | 78.9% | 90.1% | 91.4% | 78.2% | 34% | 65.4% | 90.4% | 92.4% | 52.9% | 53.5% | 82.8% | 76.6%
3 | C=C1C(=O)O[C@H]2[C@H]1CC/C(COC(=O)/C=C/C(=O)OC/C1=C/CC[C@@]3(C)O[C@H]3[C@H]3OC(=O)C(=C)[C@@H]3CC1)=C\CC[C@@]1(C)O[C@@H]21 | 7.6% (active) | -15.2% (active) | 62.7% | 88.8% | 86.2% | 110% | 87.6% | -0.457% (active) | 90.2% | 96.5% | 32.9% | 93.9% | 80.4% | 6.25% (active) | 22.2% | 2.7% (active) | 106% | 90%
4 | Nc1[nH]n2cc(-c3ccc(F)cc3)nc2c1N=Nc1ccc(S(N)(=O)=O)cc1 | 66.5% | 73.2% | 79% | 90.7% | 80.9% | 73.9% | 61.9% | 78.7% | 66.8% | 105% | 77.8% | 73.9% | 78.4% | 76.7% | 87.7% | 62.7% | 90.8% | 73.1%
5 | O=C(Oc1ccc(CCl)cc1)c1ccccc1 | -43.7% (active) | -50.2% (active) | -84.5% (active) | -85.2% (active) | -83.1% (active) | -100% (active) | -81.4% (active) | -97.3% (active) | -13.4% (active) | -63.7% (active) | -35.1% (active) | -97.9% (active) | -88.7% (active) | -49% (active) | -58.2% (active) | -84.7% (active) | -75% (active) | -79.1% (active)
6 | CCOC(=O)CC1CSC(Nc2ccccc2)=N1 (stereo not drawn) | 98.5% | 105% | 101% | 104% | 112% | 105% | 103% | 102% | 103% | 99.8% | 87.9% | 114% | 105% | 108% | 89.7% | 107% | 102% | 99%
7 | Oc1c(CN2CCC(N3CCCCC3)CC2)cc(Cc2cc(CN3CCC(N4CCCCC4)CC3)c(O)c3ncccc23)c2cccnc12 | 12.1% | 25.4% | 30.1% | 42.1% | 20.7% | 20.5% | 22.9% | 11.1% | 52.8% | 48.4% | 7.31% (active) | 27% | -13.1% (active) | 29.1% | 6.62% (active) | 13% | 32.9% | 21.7%
8 | Cc1ccc2nc(/C(C#N)=C(/CCCO)NC(Cc3ccccc3)C(=O)OCc3ccccc3)[nH]c(=O)c2c1 (stereo not drawn) | 92.3% | 114% | 120% | 89.2% | 125% | 106% | 127% | 110% | 183% | 32.6% | 93% | 94.2% | 89.5% | 110% | 99.8% | 96.9% | -12.5% (active) | 109%
9 | CO[C@H]1CC(=O)n2c3ccccc3c3c4c(c5c6ccccc6n1c5c32)C(=O)NC4=O | 20.8% | 88% | 37.1% | 120% | 24.6% | 68.1% | 37.3% | 56.1% | 27.6% | 36.2% | 11.1% | 68.6% | 48.5% | 32.8% | 20.1% | 55.6% | 93.7% | 29.9%
10 | Cc1c2ccncc2c(C)c2c1c1cc(CO)ccc1n2C | -4.24% (active) | -17.1% (active) | 6.79% (active) | -15.8% (active) | -3.73% (active) | -2.65% (active) | -8.24% (active) | -24.2% (active) | 24.3% | 4.56% (active) | -17.1% (active) | 10.7% | 6.7% (active) | 1.67% (active) | 4.26% (active) | -22.5% (active) | 15.5% | 9.22% (active)
11 | CCN1C(=O)N(CC)C2Nn3c(s/c(=C\c4ccccc4Br)c3=O)=NC21 (stereo not drawn) | 15.7% | 35.4% | 15.4% | 28.9% | 47.5% | 44.7% | 25.7% | -7.24% (active) | 11.4% | 5.54% (active) | 62.1% | 19% | -62.1% (active) | 17.4% | 16.7% | 11.2% | 24.4% | 7.48% (active)
12 | O=C1c2cccc3cccc(c23)C(=O)N1C/C=C/c1ccc2c3c(cccc13)C(=O)N(CCO)C2=O | 67.1% | 74% | 69.6% | 79.2% | 40.1% | 72.3% | 78.7% | 87.9% | 61.6% | 80.2% | 76.7% | 40.3% | 94.4% | 81.8% | 80.1% | 76% | 85.7% | 76.2%
13 | Cc1ccc(-c2nc3nc(-c4ccccc4)nc(N4CCCN(S(C)(=O)=O)CC4)c3o2)cc1 | 30.8% | 92.5% | 50.7% | 92.5% | 48.2% | 81.3% | 75.7% | 83.4% | 86.5% | 56.2% | 92.1% | 94.2% | 34.5% | 44.1% | 65.1% | 24.4% | 96.6% | 86.8%
14 | O=S(=O)(Nc1cc(Sc2cccc3cccnc23)c(O)c2ccccc12)c1ccccc1 | 5.4% (active) | -4.98% (active) | 9.56% (active) | 47.1% | -100% (active) | 52.1% | 10.4% | -81.2% (active) | 40.3% | 8.88% (active) | -26% (active) | 31.4% | 11.3% | -67.8% (active) | -54.6% (active) | -15.2% (active) | 36.9% | 13.6%
15 | COc1ccc(C2=NN(C(C)=O)C(c3cn(-c4ccccc4)nc3-c3ccc(Cl)cc3)C2)cc1 (stereo not drawn) | 10.7% | 37.3% | 17.1% | 68.1% | -23.5% (active) | 38.1% | 54.1% | -42.6% (active) | 26.2% | 15.3% | 7.93% (active) | 48.4% | 34.2% | 17.3% | 21.8% | -11.6% (active) | 36.3% | 29.6%
16 | C=C(CNCCO)[C@@H]1CC[C@]2(CO)CC[C@]3(C)[C@H](CC[C@@H]4[C@@]5(C)CCC(N)C(C)(C)[C@@H]5CC[C@]43C)[C@@H]12 (stereo partly drawn) | -23.1% (active) | -35.3% (active) | 36.8% | 81.6% | 64.6% | 95.2% | 65.3% | 69.4% | 51% | 94.8% | -47.7% (active) | 65% | -44% (active) | 7.71% (active) | -29.9% (active) | 7.75% (active) | -37.2% (active) | 25.2%
